# Results filed as inconclusive are left out. A call without a number means that no potency is given here. Activity calls are given as the source filed them. Calls follow the shape of the dose curve; as a rule, active = well fitted curve in the direction sought with a large enough effect; inconclusive = small, poorly fitted or top-dose-only effect, or another doubt; inactive = no such curve, though single readings can be large; an effect the other way counts as inactive or inconclusive.
# What was measured:
# [1] = target: Glutathione peroxidase 1 (Homo sapiens) (UniProt P07203); assay: Primary qHTS Assay for Inhibitors of Recombinant Selenoprotein Glutathione Peroxidase 1 (GPX1) (AID 1845191); also: nearly all actives have a fitted effect of over 65% in size
# Outline: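 GPX1 10 nM, GR 100 nM, GSH 1 mM, NADPH 0.5 mM, CHP 0.5 mM (final). 30-min cpd preincubation, RT. Ex340/Em450 read t=0, t=15 min.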
# [2] = target: Phospholipid hydroperoxide glutathione peroxidase GPX4 (Homo sapiens) (UniProt P36969); assay: Primary qHTS Assay for Inhibitors of Recombinant Selenoprotein Glutathione Peroxidase 4 (GPX4) (AID 1845192); also: nearly all actives have a fitted effect of over 65% in size
# Outline: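 qHTS, GR-coupled: GPX4 200 nM + cpd 30 min RT → GSH 1 mM, NADPH 0.5 mM, GR 100 nM → CHP 0.5 mM start; fluor 340/450 at t0 and t15 min; no-enzyme wells as control.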
# [3] = target: Metallo-beta-lactamase type 2 (Klebsiella pneumoniae) (UniProt C7C422); assay: qHTS to identify inhibitors of the New Delhi Metallo-beta-lactamase (NDM): assay validation screen against the NCATS LOPAC Collection (AID 1794843);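 also: nitrocefin turnover by NDM-1 measured as 485 nm absorbance at plateau; series mostly up to about 38 µM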
# Source text: Assay Submitter (PI): James Inglese Ph.D., Patricia Dranchak Ph.D., Mahesh Aitha Ph.D.
# (§1) Assay Development and Screening Technology Laboratory (ADST)
# (§2) National Center for Advancing Translational Sciences (NCATS), Rockville, MD
# (§3) National Institute of Health (NIH), Bethesda, Maryland
# The metallo-beta-lactamases (MBL) are a main antibiotic resistance mechanism evolved by bacteria. There is an urgent clinical need for MBL inhibitors to mitigate this growing threat. To support a machine-based learning study, qHTS has been used to experimentally test inhibitors identified by prediction tools.
# PROTOCOL TABLE (as described by Inglese et al., 2007)
# SEQUENCE No. (e.g., 1, 2, 3, etc.); […] (e.g., enzyme, Incubation, Reagent, etc.); VALUE; DESCRIPTION
# 1; NDM-1; 4 uL of 3 nM enzyme in 50 mM HEPES (pH 7.0), 1 uM Zn2SO4, 0.01% Tween20; Use BioRaptr to dispense into Aurora black, clear bottom low base 1536-well plates
# 2; Compounds; 23 nL; Use Pin Tool (Wako) to transfer DMSO control and library compounds in DMSO
# 4; Reagent; 2 uL of 50 uM nitrocefin
# 6; Detector; Absorbance at 485 nm (bandwidth = 5 nm, 25 flashes/well) on Tecan Infinity
# NOTES (numbers refer to sequence above)
# 1; Column 1 of each plate received assay buffer without enzyme and columns 2-48 received enzyme for a final assay concentration of 2 nM.
# 2; Control plate contained DMSO in columns 1, 2, 3, and 4.
# 3; Compound interaction with enzyme.
# 5; Substrate interaction with enzyme, plateau phase of kinetics.
# 6; Default reader settings were applied for absorbance read at 485 nm, bandwidth = 5 nm, 25 flashes/well.
# Inglese J, Shamu CE, Guy RK. 2007. Reporting data from high-throughput screening of small-molecule libraries. Nat Chem Biol. doi:10.1038/nchembio0807-438
# Yasgar A, Shinn P, Jadhav A, Auld D, Michael S, Zheng W, Austin CP, Inglese J, Simeonov A. 2008. Compound Management for Quantitative High-Throughput Screening. J Lab Autom 13:79 - 89. doi:10.1016/j.jala.2007.12.004
# [4] = HepG2 viability counterscreen (readout 2: ATP content) against the NCATS DSHEA and TCM libraries (AID 1794840);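 also: HepG2 cells exposed to substances for about 24 h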
# Outline: (§4)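 Readout 1: cellular protease activity, GF-AFC substrate (25 uM final, 30 min, fluorescence 380/510 nm). Readout 2: ATP content by CellTiter-Glo luminescence after 30 min at RT. Both follow ~24 h exposure of HepG2 cells (1,000/well) to substances.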
# [5] = HepG2 viability counterscreen (readout 1: protease activity) against the NCATS DSHEA and TCM libraries (AID 1794841);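 also: cells exposed to compounds for about 24 h before the protease read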
# Outline: as §4
# [6] = target: Cytochrome P450 3A4 (Homo sapiens) (UniProt P08684); assay: qHTS for inhibitors of CYP3A4 against the NCATS DSHEA and TCM libraries (AID 1919971);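 also: inhibition lowers luminescence from luciferin made by CYP3A4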
# Source text: as §1, §2, §3
# Dietary Supplements and Natural Products have minor oversight of their safety and efficacy. We assembled a collection of Dietary Supplements and Natural Products (DSNP) as well as Traditional Chinese Medicinal (TCM) Plant extracts, which were screened against an in vitro panel of assays, including a liver cytochrome p450 enzyme panel, CAR/PXR signaling pathways, and P-gp transporter assays, to assess their activity. This pipeline facilitated the interrogation of Natural Product-Drug Interaction (NaPDI) through prominent metabolizing pathways. In addition, we compared the activity profiles of the DSNP/TCM substances with those of an approved drug collection. Many of the approved drugs have well-annotated mechanisms of action (MOA) while the MOAs for most of the DSNP and TCM samples remain unknown. […] Overall, we highlight four significant bioactivity profiles (measured by p-values) as examples of this prediction. […] To profile potential P-gp activity, a differential cell viability was measured against two cell lines: a parental KB-3-1 human cervical adenocarcinoma cell line and the drug-resistant subline KB-8-5-11 that overexpresses P-gp. […]
# 9; Read; Luminescence; ViewLux plate reader. […]
# Phospholipid hydroperoxide glutathione peroxidase GPX4 (Homo sapiens), sequence (P36969 whole entry, looked up): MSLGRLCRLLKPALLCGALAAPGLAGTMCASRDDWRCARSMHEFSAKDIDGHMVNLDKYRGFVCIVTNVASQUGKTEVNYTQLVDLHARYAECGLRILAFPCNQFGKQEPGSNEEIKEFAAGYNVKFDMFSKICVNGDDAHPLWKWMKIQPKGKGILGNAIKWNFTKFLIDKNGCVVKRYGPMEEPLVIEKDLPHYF
# Glutathione peroxidase 1 (Homo sapiens), sequence (P07203 whole entry, looked up): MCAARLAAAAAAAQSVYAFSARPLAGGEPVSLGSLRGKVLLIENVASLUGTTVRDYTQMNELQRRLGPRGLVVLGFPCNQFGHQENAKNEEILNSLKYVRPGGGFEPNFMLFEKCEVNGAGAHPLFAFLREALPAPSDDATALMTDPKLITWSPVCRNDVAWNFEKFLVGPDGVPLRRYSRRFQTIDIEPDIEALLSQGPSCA
# Metallo-beta-lactamase type 2 (Klebsiella pneumoniae), sequence (C7C422 whole entry, looked up): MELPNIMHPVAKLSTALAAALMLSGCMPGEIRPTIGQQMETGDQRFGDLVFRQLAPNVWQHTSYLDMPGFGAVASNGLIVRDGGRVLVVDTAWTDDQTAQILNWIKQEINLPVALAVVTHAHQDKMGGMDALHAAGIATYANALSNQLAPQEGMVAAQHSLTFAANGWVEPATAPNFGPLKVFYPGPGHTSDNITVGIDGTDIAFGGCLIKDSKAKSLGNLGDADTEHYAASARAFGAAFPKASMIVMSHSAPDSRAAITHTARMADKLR
# Cytochrome P450 3A4 (Homo sapiens), sequence (P08684 whole entry, looked up): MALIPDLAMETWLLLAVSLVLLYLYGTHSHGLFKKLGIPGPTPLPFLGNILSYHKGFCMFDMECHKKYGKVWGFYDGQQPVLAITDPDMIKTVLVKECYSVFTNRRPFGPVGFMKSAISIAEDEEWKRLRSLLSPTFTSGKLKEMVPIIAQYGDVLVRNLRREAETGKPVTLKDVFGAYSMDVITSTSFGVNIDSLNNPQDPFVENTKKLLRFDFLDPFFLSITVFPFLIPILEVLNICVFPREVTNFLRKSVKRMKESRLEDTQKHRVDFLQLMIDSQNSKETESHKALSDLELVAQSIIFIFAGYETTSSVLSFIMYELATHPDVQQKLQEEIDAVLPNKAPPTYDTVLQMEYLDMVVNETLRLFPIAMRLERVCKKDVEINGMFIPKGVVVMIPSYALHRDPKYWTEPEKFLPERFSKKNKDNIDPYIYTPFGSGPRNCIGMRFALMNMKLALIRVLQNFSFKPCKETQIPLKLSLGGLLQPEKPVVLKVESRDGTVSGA
compound,measurement,setting,value
CCc1ccc(C(=O)C(C)CN2CCCCC2)cc1 (stereo not drawn),Potency,[1],inactive
same,Potency,[2],inactive
COc1cc(NS(=O)(=O)c2ccc(N)cc2)ncn1,Potency,[1],inactive
same,Potency,[2],inactive
CCc1oc2ccccc2c1C(=O)c1cc(I)c(O)c(I)c1,Potency,[1],inactive
Nc1ccc(C(=O)NCC(=O)O)cc1,Potency,[1],inactive
same,Potency,[2],inactive
CN(C)CCC[C@@]1(c2ccc(F)cc2)OCc2cc(C#N)ccc21,Potency,[1],inactive
O=C1C(CCS(=O)c2ccccc2)C(=O)N(c2ccccc2)N1c1ccccc1 (stereo not drawn),Potency,[1],inactive
same,Potency,[2],inactive
CN(C)CCN1C(=O)c2ccccc2N(C)c2ccccc21,Potency,[1],inactive
same,Potency,[2],inactive
CC(C)(C)NC[C@H](O)COc1nsnc1N1CCOCC1,outcome,[3],inactive
same,Potency,[1],inactive
same,Potency,[2],inactive
CN=C(N)NCCC[C@H](N)C(=O)O,outcome,[3],inactive
same,Potency,[1],inactive
same,Potency,[2],inactive
CCN[C@@H]1C[C@H](N)[C@@H](OC2OC(CN)=CCC2N)[C@H](O)[C@H]1O[C@H]1OC[C@](C)(O)[C@H](NC)[C@H]1O (stereo partly drawn),outcome,[1],inactive [at 0.4 µM]
same,outcome,[2],inactive [at 0.409 µM]
CCOC(=O)[C@H](CCc1ccccc1)N[C@@H](C)C(=O)N1[C@H](C(=O)O)C[C@H]2CCCC[C@@H]21,outcome,[3],inactive
same,Potency,[1],inactive
same,Potency,[2],inactive
CCN1CCCC(OC(=O)C(c2ccccc2)c2ccccc2)C1 (stereo not drawn),Potency,[1],inactive
same,Potency,[2],inactive
CCCCCCCCCCCCCCCC(=O)O,outcome,[4],inactive
same,outcome,[5],inactive
same,outcome,[6],inactive
CC1CCc2c(N3CCC(O)CC3)c(F)cc3c(=O)c(C(=O)O)cn1c23 (stereo not drawn),Potency,[1],inactive
same,Potency,[2],inactive
CCCCN1C[C@H](O)[C@@H](O)[C@H](O)[C@H]1CO,Potency,[1],inactive
same,Potency,[2],inactive
COc1cc(C)nc(-n2nc(C)cc2OC)n1,Potency,[1],inactive
same,Potency,[2],inactive
Cc1c[nH]c2ccccc12,Potency,[1],inactive
same,Potency,[2],inactive
CC(=O)O[C@]1(C(C)=O)CC[C@H]2[C@@H]3C=C(Cl)C4=CC(=O)CC[C@]4(C)[C@H]3CC[C@@]21C,Potency,[1],inactive
same,Potency,[2],inactive
C/C=C/c1ccc(O)c(OC)c1,Potency,[1],inactive
same,Potency,[2],inactive
CCN(CC)CCOC(=O)C1(c2ccccc2)CCCC1,Potency,[1],inactive
same,Potency,[2],inactive
NS(=O)(=O)Cc1noc2ccccc12,Potency,[1],inactive
same,Potency,[2],inactive
O=C(NC1CCN(CCc2c[nH]c3ccccc23)CC1)c1ccccc1,Potency,[1],inactive
same,Potency,[2],inactive
CC(=O)O[C@H]1C[C@@H]2CC[C@@H]3[C@H](CC[C@@]4(C)[C@H]3C[C@H]([N+]3(C)CCCCC3)[C@@H]4OC(C)=O)[C@@]2(C)C[C@@H]1N1CCCCC1,Potency,[1],inactive
same,Potency,[2],inactive
CCN(CC)CCOc1ccccc1C(=O)CCc1ccccc1,Potency,[1],inactive
same,Potency,[2],inactive
CCOCCn1c(N2CCCN(C)CC2)nc2ccccc21,Potency,[1],inactive
same,Potency,[2],inactive
O=C1C(=O)c2ccccc2C(O)=C1C1CCC(c2ccc(Cl)cc2)CC1 (stereo not drawn),Potency,[1],inactive
same,Potency,[2],inactive
COc1ccc(-c2cc(C(F)F)nn2-c2ccc(S(N)(=O)=O)cc2)cc1F,Potency,[1],inactive
same,Potency,[2],inactive
OC1C(O)C(O)C(O)C(O)C1O (stereo not drawn),outcome,[4],inactive
same,outcome,[5],inactive
same,Potency,[2],inactive
same,outcome,[6],inactive
COc1cc([C@H]2Oc3cc([C@H]4Oc5cc(O)cc(O)c5C(=O)[C@@H]4O)ccc3O[C@@H]2CO)ccc1O,Potency,[1],inactive
NC(N)=NCc1cccc(I)c1,outcome,[3],inactive
same,Potency,[2],inactive
CCC1NC(=O)c2cc(S(N)(=O)=O)c(Cl)cc2N1 (stereo not drawn),Potency,[1],inactive
same,Potency,[2],inactive
NS(=O)(=O)c1ccc(Cl)c(S(N)(=O)=O)c1,Potency,[1],inactive
same,Potency,[2],inactive
COc1cc(C(=O)NCc2ccc(OCCN(C)C)cc2)cc(OC)c1OC,Potency,[1],inactive
same,Potency,[2],inactive
Clc1cccc(C(c2ccc3nc[nH]c3c2)n2ccnc2)c1 (stereo not drawn),Potency,[1],inactive
same,Potency,[2],inactive
CCCCCCCCCCCCCCCCO,Potency,[1],inactive
same,Potency,[2],inactive
CCCN(CCc1cccs1)[C@H]1CCc2c(O)cccc2C1,Potency,[1],inactive
same,Potency,[2],inactive
COc1ccc(CN(CCN(C)C)c2ncccn2)cc1,Potency,[1],inactive
same,Potency,[2],inactive
CCOC(=O)c1ccc(N)cc1,Potency,[1],inactive
same,Potency,[2],inactive
Cc1ccc(-c2ncc(Cl)cc2-c2ccc(S(C)(=O)=O)cc2)cn1,Potency,[1],inactive
same,Potency,[2],inactive
O=C(O)CCNC(=O)c1ccccc1,Potency,[1],inactive
same,Potency,[2],inactive
CN(C)CCOC(=O)C(c1ccccc1)C1(O)CCCC1 (stereo not drawn),Potency,[1],inactive
same,Potency,[2],inactive
CCN(CC)CCOC(=O)C(Cc1cccc2ccccc12)CC1CCCO1 (stereo not drawn),Potency,[1],inactive
same,Potency,[2],inactive
Cc1cc(C)cc(OCC2CNC(=O)O2)c1 (stereo not drawn),Potency,[1],inactive
same,Potency,[2],inactive
COc1cc(O)c(C(=O)c2ccccc2)cc1S(=O)(=O)O,Potency,[1],inactive
same,Potency,[2],inactive
COc1ccc(C(=O)c2ccccc2O)c(O)c1,Potency,[1],inactive
same,Potency,[2],inactive

# Reference: PubChem BioAssay (NCATS)
